Source: PubChem BioAssay AID1159580 (chemical genetic matrix, 2015)
Where “and” joins values, the source holds several entries; their conditions need not be identical. Equal entries are not always repeated. In all, about 5,500 compounds went through this assay and about 2,000 (36%) were called active. Roughly 18% stayed inconclusive and do not appear here. Rule as the data show it: active = normalized growth mostly below about 0.91 (no sharp cut-off); inconclusive = no clear call, values can overlap the other calls; inactive = mostly above about 0.92. The list shows a part of the results.

Assay: chemical genetic growth profiling, strain panel (AID 1159580);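 also: tested at 20 µM; growth read once vehicle control cultures reached saturation at 30 °C; 1 = growth at the plate median or of vehicle wells; lower values mean less growth of the strain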
Conditions: S. cerevisiae deletion strains, growth OD

Measured: normalized growth

CCOc1ccc(C(=O)c2ccc(O)c(O)c2O)cc1
active: locus YAL021C, strain ccr4, hits give low values 0.754 | locus YAL026C, strain drs2, hits give low values 0.844 | locus YBL061C, strain skt5, hits give low values 0.898 | locus YBR023C, strain chs3, hits give low values 0.84 | locus YBR231C, strain swc5, hits give low values 0.829 | locus YBR279W, strain paf1, hits give low values 0.927 | locus YCL029C, strain bik1, hits give low values 0.857 | locus YCL061C, strain MRC1, hits give low values 0.908 | locus YDL074C, strain BRE1, hits give low values 0.741 | locus YDL101C, strain DUN1, hits give low values 0.849 | locus YDL134C, strain PPH21, hits give low values 0.853 | locus YDL185W, strain tfp1, hits give low values 0.845 | locus YDL192W, strain arf1, hits give low values 0.868 | locus YDR069C, strain doa4, hits give low values 0.703 | locus YDR101C, strain arx1, hits give low values 0.911 | locus YDR137W, strain rgp1, hits give low values 0.701 | locus YDR162C, strain NBP2, hits give low values 0.823 | locus YDR318W, strain mcm21, hits give low values 0.907 | locus YDR334W, strain swr1, hits give low values 0.877 | locus YDR335W, strain msn5, hits give low values 0.858 | locus YDR502C, strain sam2, hits give low values 0.861 | locus YEL003W, strain gim4, hits give low values 0.893 | locus YEL061C, strain CIN8, hits give low values 0.901 | locus YER015W, strain faa2, hits give low values 0.883 | locus YER111C, strain swi4, hits give low values 0.72 | locus YFR010W, strain ubp6, hits give low values 0.854 | locus YGL086W, strain mad1, hits give low values 0.86 | locus YGL173C, strain kem1, hits give low values 0.853 | locus YGL248W, strain PDE1, hits give low values 0.837 | locus YGR078C, strain PAC10, hits give low values 0.821 | locus YGR135W, strain pre9, hits give low values 0.85 | locus YHR027C, strain rpn1, hits give low values 0.869 | locus YHR030C, strain SLT2, hits give low values 0.824 | locus YHR079C, strain IRE1 (second series), hits give low values 0.902 | locus YHR129C, strain ARP1, hits give low values 0.826 | locus YHR142W, strain chs7, hits give low values 0.786 | locus YHR200W, strain rpn10, hits give low values 0.886 | locus YJL095W, strain BCK1 (second series), hits give low values 0.908 | locus YJL095W, strain BCK1, hits give low values 0.784 and 0.833 | locus YJL164C, strain tpk1, hits give low values 0.877 | locus YJL187C, strain SWE1 (second series), hits give low values 0.632 | locus YJL187C, strain SWE1, hits give low values 0.915 | locus YJR066W, strain TOR1, hits give low values 0.812
inactive: locus YAL030W, strain snc1, hits give low values 0.936 | locus YBR009C, strain hhf1, hits give low values 0.926 | locus YBR021W, strain FUR4, hits give low values 0.926 | locus YBR171W, strain sec66, hits give low values 0.899 | locus YBR229C, strain ROT2, hits give low values 0.979 | locus YCL011C, strain gbp2, hits give low values 0.945 | locus YCL016C, strain dcc1, hits give low values 0.919 | locus YCL069W, strain vba3, hits give low values 0.96 | locus YCR088W, strain abp1, hits give low values 0.949 | locus YDL005C, strain med2, hits give low values 0.973 | locus YDL035C, strain GPR1, hits give low values 0.899 | locus YDL040C, strain nat1, hits give low values 0.971 | locus YDR001C, strain nth1, hits give low values 0.963 | locus YDR159W, strain sac3, hits give low values 0.924 | locus YDR195W, strain ref2 1.04 | locus YDR297W, strain sur2, hits give low values 0.928 | locus YDR388W, hits give low values 0.955 | locus YDR392W, strain spt3, hits give low values 0.87 | locus YEL037C, strain rad23, hits give low values 0.928 | locus YEL061C, strain CIN8 (second series), hits give low values 0.958 | locus YER016W, strain bim1, hits give low values 0.924 | locus YER110C, hits give low values 0.989 | locus YER155C, strain BEM2 (second series), hits give low values 0.902 | locus YER155C, strain BEM2, hits give low values 0.991 | locus YER167W, strain BCK2, hits give low values 0.953 | locus YGL078C, strain dbp3, hits give low values 0.965 | locus YGL167C, strain pmr1, hits give low values 0.917 | locus YGL227W, strain vid30, hits give low values 0.982 | locus YGL240W, strain doc1, hits give low values 0.955 | locus YGL253W, strain hxk2, hits give low values 0.928 | locus YGR252W, strain gcn5, hits give low values 0.861 | locus YHR013C, strain ard1, hits give low values 0.852 | locus YHR079C, strain IRE1, hits give low values 0.898 | locus YHR094C, strain hxt1, hits give low values 0.993 | locus YIL066C, strain RNR3, hits give low values 0.88 | locus YIL073C, strain SPO22, hits give low values 0.848 | locus YIL125W, strain kgd1, hits give low values 0.951 | locus YIR030C, strain dcg1, hits give low values 0.976 | locus YJL092W, strain hpr5, hits give low values 0.955 | locus YJL115W, strain asf1, hits give low values 0.966 | locus YJL129C, strain trk1, hits give low values 0.944 | locus YJL134W, strain LCB3, hits give low values 0.968 | locus YJL154C, strain vps35, hits give low values 0.953 | locus YJL166W, strain qcr8, hits give low values 0.933 | locus YJL168C, strain set2, hits give low values 0.963
